Screening data (PubChem)
GPR151 activ: activators of human GPR151; Q8TDV0; PathHunter beta-arrestin GPR151 cells, luminescence; activation, % at 11.2 µM; 650,000 tested, 1% active; AID 1508602; in the data active = activation above about 4.9%
Target sequence (Q8TDV0 whole entry, looked up): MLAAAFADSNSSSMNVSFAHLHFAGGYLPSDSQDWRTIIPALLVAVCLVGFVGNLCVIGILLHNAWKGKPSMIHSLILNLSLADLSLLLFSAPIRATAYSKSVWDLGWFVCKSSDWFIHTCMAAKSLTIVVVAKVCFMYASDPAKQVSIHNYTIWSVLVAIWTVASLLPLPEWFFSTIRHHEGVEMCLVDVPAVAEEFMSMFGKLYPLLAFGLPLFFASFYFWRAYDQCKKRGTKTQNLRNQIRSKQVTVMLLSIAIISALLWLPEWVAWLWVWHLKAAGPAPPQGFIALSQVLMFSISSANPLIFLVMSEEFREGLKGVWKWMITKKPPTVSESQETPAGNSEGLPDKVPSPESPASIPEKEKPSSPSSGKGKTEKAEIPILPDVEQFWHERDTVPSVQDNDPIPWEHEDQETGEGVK
FBW7 activator: human FBW7 E3 ligase activation, primary screen. Q969H0. AlphaScreen FBW7–phospho-cyclin E peptide binding, activator screen. normalized activity (activation), % at 26.1 µM. 650,000 tested, 0.13% active; in the data active = normalized activity above about 1.9%;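 also: purified mutant Fbw7 with reduced substrate affinity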
MITF primary: inhibitors of human MITF; O75030; AlphaScreen MITF homodimerization, bead proximity signal; 650,000 tested, 0.91% active; inhibition, % at 2.6 µM; in the data active = inhibition above about 50%
TEAD-YAP block: TEAD-YAP interaction inhibition; HEK-TIYL cells, TEAD-Gal4/YAP UAS-luciferase luminescence; inhibition, % at 9.12 µM; 640,000 tested, 1.4% active; in the data active = inhibition above about 32%
Hits are given with their value; - = inactive. Hits are enriched below; roughly 3.5% of the tested compounds scored in any of these assays.

SMILES	GPR151 activ	FBW7 activator	MITF primary	TEAD-YAP block
Cc1ccc2nc(-c3cccc(Br)c3)cn2c1	-	-	-	85.3
O=C(NC1CCCCC1)C(=S)NC1CCCC1	-	-	-	-
CC(C)CCNC(=O)C1CCCN1C(=O)Nc1cccc(F)c1 (configuration not stated)	-	-	-	-
COc1cc(Nc2nc(Nc3ccc(-n4ccnc4)cc3)nc3c2ncn3-c2ccccc2)cc(OC)c1OC	-	-	-	34
CCCOc1ccc(C(CC(=O)O)NS(=O)(=O)c2ccc(Cl)cc2)cc1 (configuration not stated)	-	-	-	-
COc1cc(NS(=O)(=O)c2ccc(-c3cc(C)no3)cc2)cc(OC)c1OC	-	-	-	61
CC(C)(O)C#Cc1ccc(CN2CCC3(CC2)CC3C(=O)NCc2cccs2)cc1 (configuration not stated)	-	-	-	-
CCOc1ccc(/C=C/C(O)=C2/C(=O)NC3(C)CC2c2ccccc2O3)cc1OC (configuration not stated)	-	-	-	49
c1n[nH]c(-c2ccc3cnc(Nc4ccc(-n5cnc(N6CCOCC6)n5)cc4)nc3c2)n1	-	-	-	65
CCOC(=O)c1sc2ncnc(Nc3ccc(C)cc3Br)c2c1C	-	-	-	59
Cc1nc(CN2CCN(C(=O)CCl)CC2)cs1	-	-	-	48
Cc1ccc(N(CC(O)CN2CCOCC2)S(=O)(=O)c2ccc([N+](=O)[O-])cc2)cc1 (configuration not stated)	-	-	-	-
CCCc1ccc(-c2ccc(F)c(N3C(=O)c4cccc(F)c4C3=O)c2)nc1	-	-	-	61.9
Cc1sc(N)nc1-c1ccc2c(c1)CC(C)N2S(C)(=O)=O (configuration not stated)	-	-	-	-
Cc1ccc2nc(-c3ccccc3Br)cn2c1	-	-	-	72.6
Cc1c2cnc3nn(-c4ccccc4)c(=O)c-3cc2c(C)n1-c1ccccc1	-	-	-	85
CN1C(=O)c2ccccc2CC1(C)C	-	-	-	-
Cn1c(-c2ccc3c(c2)OCO3)cn2cc(-c3cccc([N+](=O)[O-])c3)nc12	-	-	-	98
O=C(Nc1ccc2nc(NC(=O)c3ccccc3Cl)sc2c1)c1ccccc1Cl	-	-	-	49
O=C(CN1CCC(NC(=O)c2ccco2)CC1)Nc1ccccc1F	-	-	-	-
CCOC(=O)c1cc(Oc2ncnc3sc4c(c23)CCCC4)cc(C(=O)OCC)c1	-	-	-	-
CCc1n[n+](CC(=O)c2ccc3c(c2)OCCO3)c(N)s1	-	-	-	63
O=C(CSC1=Nc2cccnc2Nc2ccccc21)Nc1ccc(F)c(F)c1	-	-	-	-
CC(C)CC(=O)Nc1nc2ccc(S(=O)(=O)N3CCCCC3)cc2s1	-	-	-	52
CCCCNC(=O)/C(=C/c1ccc(OC)cc1)NC(=O)/C=C/c1ccccc1	-	-	-	-
SMILES	GPR151 activ	FBW7 activator	MITF primary	TEAD-YAP block
Cc1ccc(C)n1-c1ccc(Br)cc1C(=O)O	-	-	82	-
CCN(C(=O)c1ccco1)c1nc2c(s1)CCc1oc(C)cc1-2	-	-	-	-
CN1CCN(c2ccc(-c3cccc(Cl)c3)cn2)CC1	-	-	-	54
Cc1cc(NC(=O)CN(CCC(C)C)S(=O)(=O)c2ccccc2F)no1	-	-	-	-
CC1=C(C(=O)NCc2ccccc2)C2(CCCCCC2)OC1=O	-	-	-	-
COc1ccc(OC)c(CC(=O)N2CCc3nc(N4CCCCC4)[nH]c(=O)c3C2)c1	-	-	-	50
C=CCOc1c(Br)cc(Br)cc1/C=C(\C#N)C(N)=O	-	-	-	-
Cc1ccc(C)c(Nc2nc(NCc3ccco3)nc3nccnc23)c1	-	-	-	-
COc1ccc(/C=N\Nc2nc3ccccc3s2)cc1	-	-	-	42.2
Cc1nn2c(C(F)(F)F)cc(-c3cccs3)nc2c1-c1ccc(Cl)cc1	-	-	-	-
COc1ccc(/C=C2\SC(=S)NC2=O)cc1O	-	-	-	-
COc1ccc(CNCc2ccccc2Cl)cc1OC	-	-	-	-
CCn1c(=O)n(CC(=O)Nc2ccc(Br)cc2C)c(=O)c2ccccc21	-	-	-	-
CS/C(=C\[N+](=O)[O-])Nc1ccc(C(C)(C)C)cc1	-	-	-	55
